The values that follow come from PubChem BioAssay (NCI).

This is part of a sample that, as a whole, favours compounds with a hit. Of some 83,000 tested, about 20% had one in any assay.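 In brief: 96-well plates, 48 h treatment, single concentration, percent growth endpoint.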 Unmarked numbers belong to inactive results. Calls of active or inactive are those of the source. How the source made its calls: active means growth percent below 10; inactive means the rest.

The assay relates to HL-60(TB) leukemia. As to the kind of experiment: NCI-60 one-dose screen, 48 h (100 = growth as untreated, 0 = no growth, -100 = all killed). The following applies: 10 µM unless noted.
Take `CCn1cc(C(=O)O)c(=O)c2cc(F)c(N3CCN(S(=O)(=O)c4ccc(Cl)cc4)CC3)cc21`: the growth is 8.96% (active).

On to `CCOC(=O)C1=C(C)NC(=O)NC1c1c(Cl)n(-c2ccccc2)c2ccccc12` (configuration not stated), for which the growth is 73.4%.

With `O[C@@H]1CCO[C@H](c2ccc3ccccc3c2)C1`, the growth was 102%.

`C=C1C(=O)O[C@H]2[C@H]1CC/C(COC(=O)/C=C\C(=O)NCc1ccc(Cn3c(=O)sn(CCI)c3=O)cc1)=C\CC[C@@]1(C)O[C@@H]21`: the growth is -34.7% (active).

For `O=C(Cc1ccc(/C=C/C(=O)c2ncc[nH]2)cc1)Nc1cc(C(F)(F)F)cc(C(F)(F)F)c1`, the growth was 52.1%.

Regarding `N#C/C(=C\c1ccccc1Cl)c1cc2ccccc2[nH]1`, the growth was 98.8%.

Take `CC(C)CCCC(=O)O`: the growth was 109%.

On to `COc1cccc(N=Nc2cccc(OC)c2)c1`, for which the growth is 66.9%.

`C[C@]12CCc3nc(Nc4ccccc4)sc3C1=CC[C@@H]1[C@@H]2CC[C@]2(C)/C(=N/NC(N)=S)CC[C@@H]12`: the growth is 49%.

For the compound `COc1cccc(-c2nn(-c3ccccc3)cc2-c2ccnc(NCCCNS(=O)(=O)c3cccc(F)c3)c2)c1`, the growth was 9.51% (active).

As to `COc1ccccc1CNCCCN1C(=O)c2ccc3c4c(ccc(c24)C1=O)C(=O)N(CCCNCCNCCCN)C3=O`, the growth was 0.848% (active).

In the case of `O=C1c2ccccc2C(=O)c2c1ccc1[nH]c(-c3cccs3)nc21`, the growth was 93.6%.

`CCc1cccc2c1S/C(=C/c1ccc(OC)cc1)C2=O`: the growth is 5.21% (active).

With `Cc1ncc(-c2ccnc(Nc3ccc(S(C)(=O)=O)cc3)n2)n1C(C)C`, the growth is -43.2% (active).

Take `CCOc1ccc([C@@H]2[C@@H](Oc3ccccc3)C(=O)N2c2cc(OC)c(OC)c(OC)c2)cc1`: the growth was -36% (active).

Regarding `CN(C)/C=C1\SC(=Nc2ccc(Cl)cc2)NC1=O`, the growth is 99.5%.

Consider `COc1ccc2c(c1)C(=O)c1c-2c(OCCN(C)C)nc2ccccc12`, for which the growth was 25.4%.

In the case of `COc1ccc(Cl)cc1NC(=O)c1cc2c([nH]1)-c1nc(N)sc1CCC2`, the growth was 56.9%.

As for `O=[N+]([O-])c1ccc(N/N=C/c2ccccc2O)nc1`, the growth is 0.837% (active).

On to `COc1ccc2nc(NC(=O)c3cccnc3Nc3cc(OC)c(OC)c(OC)c3)sc2c1`, for which the growth was 51.8%.

On to `O=S(=O)(NCCNc1nccc(-c2c(-c3cccc(F)c3)nc3sccn23)n1)c1ccc(Br)cc1`, for which the growth is 90.5%.

`CCN(CC)c1ccc(/C=N/NC(=O)CSc2nc3ccccc3c(=O)n2CCc2ccc(S(N)(=O)=O)cc2)c(O)c1`: the growth is -18.7% (active).

In the case of `CCc1c(C(=O)Nc2ccc3ccccc3c2)[nH]c(C)c1C(C)=O`, the growth was 99.7%.

`COc1cc(/C=C/c2cc(/C=C/c3ccc(O)c(OC)c3)n(-c3ccccc3)n2)ccc1O`: the growth was -42.2% (active).

Consider `CC(=O)C(/C=N/C(N)=O)=C(/C)O`, for which the growth is 104%.

`Cn1c(=O)c2c(nc(N/N=C/c3ccccc3Cl)n2C)n(C)c1=O`: the growth is 91.6%.

In the case of `COc1ccc(/C=C2/C(=O)Nc3cc(Cl)c(-c4csc(N)n4)cc32)cc1`, the growth was 8.08% (active).

Consider `Clc1cccc(CNc2c3ccccc3nc3ccccc23)c1`, for which the growth was 9.02% (active).

Turning to `COC(=O)c1ccc2cc(OC)c(OC)cc2c1`, the growth was 94.8%.

Consider `COc1ccc(-n2nc(C)c3c(Nc4ccc(NC(=O)Nc5ccc(Cl)c(C(F)(F)F)c5)cc4)ncnc32)cc1`, for which the growth was -9.54% (active).

As for `COc1ccc(/C=C2\N=C3Sc4cc(Cl)ccc4C(=O)N3C2=O)cc1`, the growth was 92.4%.

On to `O=C(O)c1cccc(S(=O)(=O)c2ccccc2)c1`, for which the growth was 92%.

With `OC(c1cc(-c2ccccc2)nc2ccc(Cl)cc12)C1CCCCN1` (configuration not stated), the growth was 49.7%.

For the compound `COc1cc(C(=O)/C=C/c2c(C)n([O-])c3ccc(Cl)cc3[n+]2=O)cc(OC)c1OC`, the growth is -59.5% (active).

For the compound `C#CC#CC#CC#CC#CC#CC#CC#CCC1OC[C@H](COC(=O)O[C@@H](C(=O)O[C@H]2C[C@@]3(O)[C@@H](OC(=O)c4ccccc4)[C@@H]4[C@]5(OC(C)=O)CO[C@@H]5C[C@H](O)[C@@]4(C)C(=O)[C@H](OC(C)=O)C(=C2C)C3(C)C)[C@@H](NC(=O)c2ccccc2)c2ccccc2)O1` (some centres not stated), the growth was 8.1% (active).

In the case of `c1ccc2nc(N/N=C3\CCCCC3C3CCCCC3)ccc2c1` (configuration not stated), the growth is -19.7% (active).

On to `Cc1ccc(NC(=O)NC2CCCCC2)cc1`, for which the growth was 63.1%.
